# Assay outcomes (PubChem)
# ASM inhibitor – inhibitors of human secretory acid sphingomyelinase; P17405; placental ASM, HMU-PC fluorogenic substrate, 60 min; 340,000 tested, 0.006% active; Potency, µM (doses to about 57.5 µM), inactives show at the top dose activity change, negative = inhibition, usual class: inhibitors; note: potency is the fitted concentration of half-maximal effect
# Target sequence (P17405 47-631 limits assumed): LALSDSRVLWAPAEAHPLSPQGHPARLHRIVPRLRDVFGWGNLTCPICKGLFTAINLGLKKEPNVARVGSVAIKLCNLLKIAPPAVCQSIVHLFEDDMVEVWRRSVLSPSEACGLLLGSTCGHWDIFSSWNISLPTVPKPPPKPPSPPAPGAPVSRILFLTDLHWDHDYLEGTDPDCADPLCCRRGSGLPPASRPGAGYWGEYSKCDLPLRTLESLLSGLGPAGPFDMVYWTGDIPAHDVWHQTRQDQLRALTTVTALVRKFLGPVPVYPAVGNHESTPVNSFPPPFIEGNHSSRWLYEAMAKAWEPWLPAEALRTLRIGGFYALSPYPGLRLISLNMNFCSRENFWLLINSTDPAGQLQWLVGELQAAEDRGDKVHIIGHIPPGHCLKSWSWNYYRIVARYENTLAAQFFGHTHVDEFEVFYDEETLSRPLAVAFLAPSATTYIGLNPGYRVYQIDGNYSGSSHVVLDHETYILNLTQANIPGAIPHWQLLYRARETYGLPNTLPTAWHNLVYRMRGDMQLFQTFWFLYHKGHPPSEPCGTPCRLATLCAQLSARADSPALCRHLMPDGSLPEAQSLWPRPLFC
#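 Human placenta-derived ASM enzyme was preincubated with compound for 10 minutes at room temperature, then given fluorogenic substrate HMU-PC0 (9 uM final) for 60 minutes at 37 °C; a pH 10 stop preceded fluorescence reading at Ex 386/Em 447 nm.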
# SW480 rereplic – DNA re-replication induction in SW480 cells; SW480 DNA re-replication, Hoechst DNA content imaging, 48 h; Potency, µM (highest dose often 46.1 µM), for inactives: at the highest dose re-replication activation, hits mostly activators; 340,000 tested, 1.8% active; AID 624297; note: potency is the fitted concentration of half-maximal effect; % of control where 0% means no effect; nearly all actives have a fitted effect of over 55% in size
#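 Per well, 250 cells were exposed to pinned compound for 48 hr. Nuclear DNA was visualised with Hoechst (40 min, 37 C) and total object intensity recorded by fluorescence scanning.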
# Giardia kill – kills Giardia lamblia | 340,000 tested, 0.15% active | activity change, % at 7.66 µM, hits read low | Giardia lamblia trophozoite viability | AID 540267; in the data active = activity change below about -80%; inconclusive = between about -30% and that limit;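 note: parasites exposed to compound for two days anaerobically before the ATP read; % is set by controls: 0 for no effect and ±100 for the full control effect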
#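 Trophozoites 100 cells/well + cpd; 48 hrs, 37 deg C, anaerobic. ATPLite 1-Step added, 15-30 min RT, luminescence read (ATP-based viability).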
# MCF10A rereplic – DNA re-replication induction in MCF 10a cells | Potency, µM (doses to about 46.1 µM), inactives show top-dose activity, positive = re-replication, usual class: activators | 350,000 tested, 2.9% active | MCF 10A DNA re-replication, Hoechst nuclear intensity, 48 h | AID 624296; note: potency is the fitted concentration of half-maximal effect; % of control where 0% means no effect; nearly all actives have a fitted effect of over 50% in size
# KB-3-1 cytotox – kills parental KB-3-1 adenocarcinoma cells; KB-3-1 viability, CellTiter-Glo ATP luminescence, 72 h; Potency, µM (highest dose often 46.1 µM), hits mostly cytotoxic; 400,000 tested, 1.4% active; note: potency is the fitted concentration of half-maximal effect; % is set by controls: 0 for no effect and ±100 for the full control effect; nearly all actives have a fitted effect of over 60% in size
#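 Viability of parental KB-3-1 cells, measured by CellTiter-Glo luminescence, followed a 72 h incubation at 37 °C with pinned compounds in phenol-red-free DMEM containing 10% FBS.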
# KB-V1 cytotox – KB-V1 MDR subline cytotoxicity; KB-V1 MDR cells viability, CellTiter-Glo, 72 h; Potency, µM (series often up to 46.1 µM), hits mostly cytotoxic; 400,000 tested, 3.4% active; note: potency is the fitted concentration of half-maximal effect; % is set by controls: 0 for no effect and ±100 for the full control effect; nearly all actives have a fitted effect of over 60% in size
#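 qHTS viability screen in drug-selected KB-V1 MDR cells: 72 h compound treatment at 37 degrees C, ATP luminescence end point.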
# Numbers without * were called inactive; i = inactive; ? = inconclusive; nt = no result given; ! = not active in a repeat; [ ] = remark or other dose. Hits are enriched below; roughly 6.9% of the tested compounds scored in any of these assays. Unless noted, calls come from the whole dose curve; as a rule, active = well fitted curve in the direction sought with a large enough effect; inconclusive = small, poorly fitted or top-dose-only effect, or another doubt; inactive = no such curve, though single readings can be large; an effect the other way counts as inactive or inconclusive.
SMILES,ASM inhibitor,SW480 rereplic,Giardia kill,MCF10A rereplic,KB-3-1 cytotox,KB-V1 cytotox
CC(=O)Nc1ccc(C2Sc3ccccc3NC3=C2C(=O)c2ccccc23)cc1 (configuration not stated),nt,nt,nt,nt,i,i
CCCCCc1c(-c2ccc(F)cc2)ncn1CCc1ccccc1OC,nt,nt,nt,nt,18µM*,12µM*
COc1ccccc1N=C(C)C1=C(O)CC(c2ccccc2)CC1=O (configuration not stated),-2%,2.1µM*,16,?,?,1.5µM*
CCC(c1nnnn1-c1ccc2c(c1)OCCO2)N1CCN(c2ccc(F)cc2)CC1 (configuration not stated),nt,nt,nt,nt,?,10µM*
CCOCCCn1c(=N)c(C(=O)NCCN2CCOCC2)cc2c(=O)n3cccc(C)c3nc21,i,3%,-3,2.9µM*,i,i
O=C(/C=C/c1ccccc1)c1c[nH]c2ccccc12,-1%,?,-14,-1%,i,i
CCOc1ccc(NC(=O)N(Cc2ccc(CC)cc2)Cc2cn[nH]c2-c2ccc(OC)cc2)cc1,nt,nt,nt,nt,?,i
CCCCCN(C(=O)CCC(=O)OCc1cc(C)ccc1C)c1c(N)n(CCCC)c(=O)[nH]c1=O,6%,-21%,17,-2%,i,i
COc1ccc(-c2c(C)nn3c(C)cc(C)nc23)cc1,19%,3%,6,10%,i,i
O=C(Nc1nc(-c2cccnc2)cs1)c1cccc([N+](=O)[O-])c1,-4%,-5%,-2,-4%,i,i
CNC(=O)CC1C(=O)N(c2ccc(OC)cc2)C(=S)N1NC(=O)c1cccc(F)c1 (configuration not stated),2%,2.3µM*,3,?,i,i
Cc1ccc(SCCN2CCC(NC(=O)OCc3ccccc3)CCC2=O)cc1 (configuration not stated),3%,0%,-8,?,i,?
CCOC(=O)Cn1c(=NC(=O)c2cc(-c3cccs3)nc3ccccc23)sc2cc(S(N)(=O)=O)ccc21,nt,?,-8,8.2µM*,i,i
CC(C)Nc1cc(N2CCN(C3CCCCC3)CC2)c2noc3c2c1C(=O)c1ccccc1-3,nt,nt,nt,nt,i,i
Cc1cc(NC(=O)CSc2ccc3c(c2)OCCO3)no1,4%,-13%,4,-2%,i,i
Fc1ccccc1CSc1nnc(-c2cnccn2)n1Cc1ccco1,0%,-93%,-18,-59%,i,18µM*
CSS(=O)(=O)c1cccc2cccnc12,0%,?,6,18µM*,i,i
Cc1ccc(OCCNS(=O)(=O)c2ccc(N3CCCC3=O)cc2)cc1C,-2%,?,29,20%,?,16µM*
CNC(=S)N(C)/N=C1/C(=O)N(Cc2c(Cl)cccc2Cl)c2ccccc21,-19%,?,-9,18µM*,i,?
Nc1[nH]c(C(=O)c2ccc(Br)cc2)c(-c2ccc(Br)cc2)c1C(=O)NCCc1c[nH]c2ccccc12,nt,nt,nt,nt,?,21µM*
CCOC(=O)CCCCC(=O)c1[nH]c(=O)[nH]c1CSc1nnc2c3ccccc3n(C(C)C)c2n1,-3%,-6%,1,23%,i,15µM*
CC(=O)Nc1ccc(-c2nnc(SCC(=O)Nc3ccc4c(c3)oc3ccccc34)n2C)cc1,2%,12%,13,6%,i,i
COc1cc(OC)c(-c2nn3c(-c4cc(C)[nH]n4)nnc3s2)cc1OC,nt,nt,11,nt,i,?
COc1cccc(NC(=O)CCC2CCN(C(=O)Cc3cccc(F)c3)CC2)c1,4%,-3%,-7,15%,nt,nt
C/C(=N\NC(=S)NCc1ccccc1)c1ccccc1,-3%,14%,20,5%,i,i
SMILES,ASM inhibitor,SW480 rereplic,Giardia kill,MCF10A rereplic,KB-3-1 cytotox,KB-V1 cytotox
COc1cc(-c2nnc(SCc3cc(=O)oc4cc(O)c(O)cc34)o2)cc(OC)c1OC,-21%,13%,-11,?,i,i
COc1cccc(C2NC(=S)NC(C)=C2C(=O)c2ccccc2)c1OC (configuration not stated),1%,5.8µM*,6,?,1.8µM*,?
CCCCCCCCCC[n+]1cccc2c3ccccc3ccc21,148%,21%,13,31%,1.2µM*,i
CCOc1ccc(NC(=O)N2CCC(c3ccc(C)cc3)C2)cc1 (configuration not stated),-1%,-8%,-7,9%,i,21µM*
COc1c(Cl)cc(C(=O)Nc2cccc(-c3nc4ccccc4[nH]3)c2)cc1Cl,nt,nt,nt,nt,?,21µM*
Cn1nc(C(F)(F)F)c(C(=O)Nc2ccc(F)cc2F)c1Sc1cccc(Cl)c1,-6%,?,-3,?,i,16µM*
CC(C)CC(=O)Nc1ccc(C(=O)NNC(=S)NC(=O)C2CCCCC2)cc1,1%,0%,-5,-5%,i,10µM*
O=C(O)c1cc2cccc([N+](=O)[O-])c2[nH]1,nt,nt,nt,nt,i,i
CCCS(=O)(=O)N1CC(=O)N(c2ccc(C)cc2C)C(C)(C(=O)NC2CCCCCC2)C1 (configuration not stated),nt,nt,nt,nt,i,i
CCOC(=O)c1cc2c(ccn2C)n1CC(=O)N(C)C,5%,-9%,1,0.65µM*,i,?
CC(=O)c1cc(-c2ccccc2)n(CC(=O)Nc2cccc(C)c2C)c1C,0%,-1%,-1,-3%,i,i
CN(Cc1ccccc1)C(=O)C1CCCN(Cc2cccc(Cl)c2)C1 (configuration not stated),4%,-43%,-7,0.29µM*,?,i
CCOc1cc2c3c(c1)C(C)CC(C)(C)N3C(=O)C2=O (configuration not stated),0%,?,-4,?,i,15µM*
Cc1ccc(C(=O)c2cc([N+](=O)[O-])ccc2N2CC(C)OC(C)C2)cc1 (configuration not stated),-12%,12µM*,29,22%,i,?
COc1cc(SC)ccc1C(=O)Nc1ccc(Cl)cn1,3%,-114%,?,-35%,?,13µM*
CC1CCCC(NC(=O)COC(=O)CCSc2ccccc2)C1C (configuration not stated),2%,-6%,5,1%,i,i
COc1ccc(S(=O)(=O)Nc2cc(Cl)ccc2OC)cc1,-1%,2.9µM*,-12,3.3µM*,3.7µM*,5.8µM*
N#Cc1cc2nc(O)c(O)nc2cc1[N+](=O)[O-],-11%,8%,-2,-4%,i,i
Cc1cc(S(=O)(=O)Nc2cccc(-c3ccc(N4CCOCC4)nn3)c2)c(C)cc1Cl,nt,nt,nt,nt,i,?
O=C(COCc1cc(-c2cccs2)on1)N1CCN(c2ccc(F)cc2)CC1,nt,nt,nt,nt,i,i
Cc1ccc(-c2cc3onc(-c4ccccc4)c3c(=O)n2C)cc1,2%,-11%,-18,-17%,?,?
COc1cccc(NC(=O)CN(C)C(=O)/C=C/c2ccc(S(=O)(=O)N3CCCCCC3)cc2)c1,nt,nt,nt,nt,i,?
CCOC(=O)c1cccc(NC(=O)C2CCN(S(=O)(=O)c3cccs3)CC2)c1,-9%,4%,6,16%,?,7.3µM*
